# Bioassay records deposited in PubChem BioAssay by several laboratories.
# Most compounds without a hit are left out; they make up all but 3.2% or so of the library.
# EphB4 ephrin blk: EphB4-ephrin-B2 interaction antagonists, primary screen, biochemical, TNYL-RAW peptide probe, fluorescence polarization. inhibition, % at 7 µM. 97,000 compounds, 0.15% hits. EphB4 LBD / TNYL-RAW-Alexa532 peptide. Ephrin type-B receptor 4 (Homo sapiens), P54760;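 active means inhibition above the screen-wide mean inhibition plus 3 SD, cut at about 15% in these data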;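 further: 0% = DMSO wells and 100% = excess unlabeled TNYL-RAW peptide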
# MT1-MMP txn act: MT1-MMP promoter reporter activation – cell-based, luciferase luminescence, primary screen; 86,000 compounds, 0.16% hits; activation factor at 10 µM; AID 750, 2007; HT1080 MT1-MMP promoter luciferase reporter, overnight; hits give high values;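 active means activation factor of at least 2 for MT1-MMP transcription at 10 µM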
# ERa SRC1 inh: ERα–SRC-1 coactivator interaction inhibitors, primary screen, biochemical, TR-FRET, ERα LBD, estradiol-bound. TR-FRET ER-alpha LBD / SRC-1 peptide. 86,000 compounds, 1.7% hits. inhibition, % at 25.6 µM. AID 629, 2007; in the data active means inhibition above about 50%;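 further: 0% = receptor plus peptide control and 100% = peptide only without receptor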
# ERa SRC1 pot: enhancers of ERα–SRC-1 coactivator binding, primary screen, biochemical, TR-FRET, ERα LBD, low estradiol. Estrogen receptor (Homo sapiens), P03372. TR-FRET ERalpha-LBD/SRC-Cy5 coactivator binding, 2 h; 100 = basal binding, no effect. coactivator binding (% of control), % at 25.6 µM. 86,000 compounds, 1.3% hits. AID 639, 2007; in the data active means activity above about 200%;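 further: binding measured in presence of low estradiol as agonist stimulus; 0% = peptide alone without receptor and 100% = receptor with peptide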
# Calb biofilm kill: clotrimazole potentiators killing Candida biofilms, primary screen, with clotrimazole, Alamar Blue. C. albicans biofilm + clotrimazole. inhibition, % at 6 µM. 85,000 compounds, 0.14% hits;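 active means inhibition above 20%; inactive means inhibition below 20%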;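 further: preformed 24 hr biofilms exposed to compound for 48 hr; 0% = biofilm without compound and 100% = blank killed by clotrimazole plus chlorhexidine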
# ERb coact inh: inhibitors of ERβ-SRC1 coactivator interaction, primary screen, biochemical, TR-FRET, ERβ LBD, SRC-1 peptide; TR-FRET ER-beta LBD / SRC1-Cy5 peptide binding; receptor agonist-loaded with 1 µM estradiol; 86,000 compounds, 1.3% hits; inhibition, % at 25.6 µM; AID 633, 2007;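 active means compounds whose percent inhibition of the receptor-coactivator binding signal exceeds about 50% in the single-dose screen, limit read from the data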;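 further: 0% = receptor plus peptide wells without compound and 100% = peptide-only wells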
# Starred values were filed as active, the others as inactive; . = no result given; + = active, no number; [ ] = dose if it differs, or a comment.
SMILES,EphB4 ephrin blk,MT1-MMP txn act,ERa SRC1 inh,ERa SRC1 pot,Calb biofilm kill,ERb coact inh
Cn1ncc2c(Nc3ccc4ccccc4c3)ncnc21,1.3,1.6,1.8,112.3,8.6,-0.4
O=C(Cc1c(C(=O)O)[nH]c2ccccc12)NCCN1CCN(c2ccccc2F)CC1,-0.7,1,.,.,.,.
Cc1ccc2c(c1)cc(CN(CCc1ccccc1)C(=O)N1CCOCC1)c1nnnn12,4.6,1.1,64.6*[fluorescence artefact?],113.2,9.2,-3.9
CN(C)c1ccc(NC(=O)Cn2cc3c(n2)CCCC3)cc1,.,1.3,85.3*[fluorescence artefact?],16.1,19.3,95.0*[fluorescence artefact?]
c1cncc(-c2nc(-c3ccco3)cs2)c1,3.9,1.3,5.2,83.5,10.8,60.4*[fluorescence artefact?]
COC(=O)c1cc(NC2c3ncccc3C(=O)N2Cc2ccccc2)cc(C(=O)OC)c1 (stereo not drawn),-1.8,1,-6.3,112.8,-3.8,-9.4
Cc1nn(-c2ccccc2)c2nc(N)c(C#N)c(-c3ccc(F)cc3)c12,6.1,1.1,13.3,215.0*[fluorescence artefact?],4.5,13.2
CCOC(=O)CC1(CC(=O)OCC)NC(=O)c2c(C)sc(C(=O)OCC)c2N1,6.2,1.6,0.3,105.0,12.6,4.4
COc1cccc(-c2nc(CS(=O)(=O)CC(=O)Nc3c(C)cccc3C)c(C)o2)c1,.,1.1,16.5,183.5,-0.9,12.9
COc1ccc(N2CCn3c2nc2c3c(=O)n(CCCc3ccccc3)c(=O)n2C)cc1,.,1.1,87.3*[fluorescence artefact?],32.7,5.5,42.7
Cn1c(=O)oc2cc(S(=O)(=O)N3CCCC(C(=O)Nc4ccccn4)C3)ccc21 (stereo not drawn),1.7,.,4.3,108.6,8.4,-1.6
Clc1ccc2nc(CSc3nnc(-c4c[nH]c5ccccc45)o3)cn2c1,.,1,31.1,260.8*[fluorescence artefact?],5.4,42.0
O=c1c2ccccc2sc2nc(C3CCCCC3)n(Cc3ccco3)c(=O)c12,.,1.1,46.0,222.2*,14.7,38.3
COc1ccc(-c2c(C#N)c(C)nc3c2C(=O)c2ccccc2-3)cc1,7.3,1,2.3,372.9*,-1.2,1.7
Cc1cc(C)nc(NC(=O)CSc2nn(C)c(=S)s2)n1,3.5,1.1,64.8*,47.5,6.4,33.3
CCc1nc(N)nc(N)c1-c1ccc(Cl)cc1,.,0.7,1.9,246.4*,9.2,9.3
COc1ccc(Oc2nc3c(c(=O)n(C)c(=O)n3C)n2Cc2ccccc2)cc1,-1.1,1,1.8,208.4*[fluorescence artefact?],5.8,0.7
CCSc1nnc(-c2ccccc2NC(C)=O)c(=O)[nH]1,-1.3,1.2,2.5,113.5,-2.3,-0.8
COCCCN1C(=O)C(=O)/C(=C(/O)c2ccc3c(c2)OCCO3)C1c1ccc(C(=O)OC)cc1 (stereo not drawn),2.1,1.1,77.0*[fluorescence artefact?],68.0,6.8,80.0*[fluorescence artefact?]
O=C(CSc1nc2sc3c(c2c(=O)n1Cc1ccco1)CCC3)N1CCc2ccccc21,2.7,1,36.3,344.0*,4.3,36.4
O=C(CSc1nnc(-c2ccccn2)n1Cc1ccccc1)NC1CCCC1,15.8*,1,2.0,139.3,-9.2,-6.1
N#Cc1c(-c2ccc(Br)cc2)nc2n(c1=O)CCCS2,8.6,1,10.2,239.4*,3.0,16.8
O=C(NCc1ccc2c(c1)OCO2)c1cc2c(s1)CSC2,.,1.1,27.0,73.9,7.8,31.2
CN=C1SC(CC(=O)Nc2ccc(C(C)=O)cc2)C(=O)N1C (stereo not drawn),-0.1,1,79.4*,51.8,-1.9,70.9*
CCOc1ccccc1-c1nc(-c2ccc(NC(=O)c3ccc(Br)o3)cc2)no1,-3.4,1.6,29.8,384.3*,9.6,21.4
SMILES,EphB4 ephrin blk,MT1-MMP txn act,ERa SRC1 inh,ERa SRC1 pot,Calb biofilm kill,ERb coact inh
CCc1nc(N)c(C#N)c(-c2ccncc2)c1C,-0.5,0.9,-1.2,108.2,6.5,1.0
Cc1nnc(Sc2c(N)n(C)c(=O)n(C)c2=O)s1,-1.1,0.9,-0.4,103.6,1.5,-3.1
Cc1ccc(NC(=O)CN(C)S(=O)(=O)c2cccc3cccnc23)cc1,2.2,1,-4.9,110.2,23.4*,-6.7
CCOC(=O)c1cnc(-n2nc(C)cc2C)nc1NCc1ccc2c(c1)OCO2,6.3,1.1,33.8,219.5*[fluorescence artefact?],6.8,30.2
COc1ccc(C2C3=C(CCCC3=O)Nc3c(-c4ccccc4)c(C)nn32)cc1 (stereo not drawn),1.9,1.3,-4.6,98.8,5.2,-15.2
CCCCc1ccc(-c2ccc(Br)cc2)nc1,-7.2,2*,-14.3,83.6,3.9,-12.8
CC1(C)CC2(CCO1)OC(=O)CC2C(=O)Nc1cccc2ccccc12 (stereo not drawn),0.3,.,.,.,.,.
Cc1n[nH]c(C)c1CCc1nc2c3ccccc3nc(SCC(=O)Nc3ccccc3F)n2n1,1.1,.,72.6*[fluorescence artefact?],181.0,-1.5,58.7*[fluorescence artefact?]
CCOc1nc(-c2ccc(OC)cc2)ccc1-c1noc(-c2ccncc2)n1,.,1.2,76.2*,138.4,-1.9,37.6
Cn1c(=O)c2ncn(CC(=O)Nc3ccc(N4CCOCC4)cc3)c2n(C)c1=O,2.2,.,.,.,.,.
CS(=O)(=O)NCc1csc(-c2ccccc2)n1,9.2,1.3,-12.8,103.4,4.8,-3.9
Cn1cc(Cl)c(C(=O)Nc2cccc(Cl)c2Cl)n1,-4.8,1.4,36.3,113.9,6.9,21.0
N#C/C(=N\Nc1ccccc1F)C(=N)N1CCCCC1,1.9,2*,-5.0,127.8,-4.0,60.0*[fluorescence artefact?]
CC(C)c1nnc(NC(=O)CCC(=O)NCC2CCCO2)s1 (stereo not drawn),-0.6,1.2,-1.4,113.0,5.4,-1.8
C1CCC(c2nn3c(-c4n[nH]c5c4CCC5)nnc3s2)CC1,-1.3,0.9,75.0*,19.8,-3.1,61.4*
Cc1cc(C)c(C#N)c(SCC(=O)Nc2nnc(-c3ccccc3)s2)n1,5.2,1,-14.7,207.5*[fluorescence artefact?],2.8,6.2
Cc1nnc(SCC(=O)NC2CC2)n1CCc1ccccc1,4.1,1,-4.2,135.0,5.5,-11.2
COc1ccc2nc(SCc3cccnc3)c(C#N)cc2c1,-4.0,1.4,1.8,202.0*[fluorescence artefact?],10.4,0.6
COC(=O)/C(=C\Nc1ccc(Cl)c2ccccc12)c1ncc(C(F)(F)F)cc1Cl,6.9,1.2,55.0*,106.9,-2.2,14.4
COc1ccc(OCCCC(=O)NCc2ccco2)cc1,-5.5,.,.,.,.,.
